From PubChem BioAssay
HCMV antiviral: qHTS Assay for inhibitors of the human cytomegalovirus (HCMV); HFF cells, HCMV-luciferase reporter, 72 h; hits give low values; activity change, negative = inhibition, % at 57.5 µM; 4.5% of 410,000 active; in the data active = activity change below about -60%; inconclusive = no clear call, values can overlap the other calls; inactive = above about -39%
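Screen run at 2 compound doses on HFFs infected with reporter HCMV, MOI 1 PFU/cell. Luciferase activity from cell lysates at 72 h post infection gave inhibition relative to buffer-only and Salinomycin wells.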
HCV inhibitor: qHTS Assay for Inhibitors of Hepatitis C Virus (HCV) | Huh7.5.1 HCVcc-Cre infection, luciferase reporter, 44 h | Potency, µM (doses to about 41.8 µM), actives largely listed as inhibitors | 3.4% of 340,000 active | AID 651820, 2012; active = well fitted inhibition curve with a large enough effect; inconclusive = small, poorly fitted or top-dose-only effect, or another doubt; inactive = no such curve, though single readings can be large or run the other way
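Compounds are dispensed onto cells plated 4 h earlier at 1,000 per well, with HCVcc-Cre virus (about 0.5 moi) added next. Following 44 h of culture, luminescent signal is measured for 15 sec after 15 min with substrate at room temperature.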
FMDV antiviral: High Throughput Screening for Foot and Mouth Disease Virus Antivirals. AID 1159524, 2015. FMDV antiviral cell-based qHTS. 1.2% of 410,000 active. Potency, µM (doses to about 57.9 µM), most hits filed as inhibitors; calls by dose curve; tested in HEK293T cells; note: read-out not given here; nearly all actives have a fitted effect of over 45% in size
Vaccinia Venus: qHTS for Stage-Specific Inhibitors of Vaccinia Orthopoxvirus: Venus Reporter Primary qHTS; 0.46% of 330,000 active; Vaccinia virus Venus reporter expression, fluorescence; Potency, µM (titrated, usually from 36.5 µM), hits mostly inhibitors; calls by dose curve; tested in A549 cells; note: nearly all actives have a fitted effect of over 30% in size
VACV mCherry inh: qHTS for Stage-Specific Inhibitors of Vaccinia Orthopoxvirus: mCherry Reporter Primary qHTS | Vaccinia virus mCherry reporter infection, fluorescence | Potency, µM (highest dose often 36.5 µM), most hits filed as inhibitors | 0.63% of 310,000 active | AID 720579, 2013; calls by dose curve; tested in A549 cells; note: nearly all actives have a fitted effect of over 35% in size
Of the large screens only hits and unclear results are named; the others gave an inactive call. A selection: hits, their analogues and other compounds. The true share with any hit is near 7.3%.

Cc1cccc(-c2noc(CN(C(C)C)S(=O)(=O)c3ccc(Br)cc3)n2)c1	none (no result: HCV inhibitor)
COC(=O)[C@H](CCSC)NC(=O)Cn1cc(C)c(=O)[nH]c1=O	HCV inhibitor 0.5µM
CC(C)(C)n1nc(C2CC2)c(Br)c1NC(=O)c1ccc(Cl)cc1	none (no result: HCV inhibitor, FMDV antiviral, Vaccinia Venus, VACV mCherry inh)
CN(C)c1ccc(C(=O)Nc2cccc(-c3nc4cccnc4s3)c2)cc1	none (no result: HCV inhibitor)
CCOc1ccc(CCNC(=O)c2ccc(C)c(S(=O)(=O)N3CCOCC3)c2)cc1OCC	HCV inhibitor 10µM, FMDV antiviral 22.4µM
CCc1nc2ccc(C(=O)N(C)Cc3ccco3)cn2c1N(CC)Cc1cccc(Br)c1	none (no result: HCV inhibitor)
O=S(=O)(c1ccc(Br)cc1)N1CCN(c2nc(-c3ccccc3)nc3ccccc23)CC1	none (no result: HCMV antiviral, HCV inhibitor, FMDV antiviral)
O=C(COc1ccc(Cl)cc1Cl)Nc1ccccn1	HCMV antiviral -79.6, HCV inhibitor inconclusive, FMDV antiviral 1.58µM (no result: Vaccinia Venus, VACV mCherry inh)
Cc1cc2ccccn2c1C(=O)c1ccc(C#N)cc1	HCMV antiviral -81, FMDV antiviral inconclusive
Cc1nc2ccccc2c2c1CC(C(C)(Cl)Br)O2 (configuration not stated)	HCMV antiviral -92, HCV inhibitor 3.2µM, FMDV antiviral 8.9µM (no result: Vaccinia Venus, VACV mCherry inh)
CCOc1ccc(C(=O)OCC(=O)Nc2cc(C)on2)cc1OCC	HCV inhibitor inconclusive
COc1ccc(NC(=S)Nc2ncccc2C)c(OC)c1	HCMV antiviral -63.1, Vaccinia Venus inconclusive, VACV mCherry inh inconclusive (no result: FMDV antiviral)
Cc1c(C(=O)Nc2ccc(-n3cnnn3)cc2)oc2ccccc12	HCMV antiviral -65.5 (no result: FMDV antiviral)
O=C1N(Cc2cccc(Cl)c2)C[C@@H]2C[C@@H](c3cccc4ncccc34)N3CCC[C@@]123	HCV inhibitor 11.2µM
Cc1ccc(NC(=O)CSc2nc(-c3ccc(C(C)(C)C)cc3)nc3cc(=O)[nH]n23)cc1C	none (no result: HCV inhibitor)
Cc1cc(-c2ccc(C)c(S(=O)(=O)NCC3CCN(Cc4ccc(F)cc4)CC3)c2)on1	HCMV antiviral inconclusive, HCV inhibitor 8.9µM, Vaccinia Venus inconclusive, VACV mCherry inh inconclusive
CCn1c2ccccc2c2cc(C#N)c(N)nc21	HCV inhibitor 12.6µM (no result: Vaccinia Venus, VACV mCherry inh)
Cc1cccc(NC(=O)c2ccc3c(c2)OCCO3)c1	none
CCOC(=O)C1=C(CS(=O)(=O)c2ccc(C)c(C)c2)NC(=O)NC1c1ccccc1OCC (configuration not stated)	none (no result: HCV inhibitor)
COc1ccc(Nc2nc(-c3cccc([N+](=O)[O-])c3)nc3ccccc23)cc1	HCV inhibitor inconclusive, FMDV antiviral 40µM, Vaccinia Venus inconclusive, VACV mCherry inh inconclusive
CC(=O)c1ccc(S(=O)(=O)NCCC(=O)NC2CCN(Cc3ccccc3)CC2)cc1	none
Cc1cccc(Nc2nc3ccccc3n3nnnc23)c1	none
O=C1C=C(N(CCO)Cc2ccccc2)c2ccccc2C1=O	HCV inhibitor inconclusive, FMDV antiviral 14µM, Vaccinia Venus inconclusive, VACV mCherry inh 11µM (no result: HCMV antiviral)
Cc1cc(C)cc(Cn2c(C)c(C(=O)N(C)Cc3ccc(F)cc3)sc2=O)c1	none (no result: HCV inhibitor)
O=S(=O)(c1ccc(NC(=S)NCc2ccncc2)cc1)N1CCCCC1	HCMV antiviral -64.7
COc1ccc(S(=O)(=O)N2CCCCCC2)cc1C(=O)NCc1ccccc1Cl	none
CC(C)OC(=O)C1C(=O)CC(C)(O)C(C(=O)OC(C)C)C1c1ccc(F)cc1 (configuration not stated)	HCMV antiviral inconclusive
COc1cc(/C=N/Nc2cccc3cccnc23)cc(OC)c1O	HCV inhibitor 22.4µM
Cc1cccc(NC(=S)NCCSc2ccc(Cl)cc2)c1	none
C=C1C(=O)[C@]23C[C@H]1CCC2[C@]1(C)CCC[C@@](C)(C(=O)O)C1C[C@@H]3O (some centres not stated)	HCMV antiviral -102, FMDV antiviral 25µM, Vaccinia Venus 3.5µM, VACV mCherry inh 6.3µM (no result: HCV inhibitor)
O=C(Nc1nonc1-c1ccc(Br)cc1)c1ccco1	none (no result: HCV inhibitor)
CCCCN(CC)Cc1ccc(CNC(=O)Nc2ccc(Cl)cc2)o1	HCV inhibitor inconclusive
CCOC(=O)c1c(C)[nH]c2cc(Br)c(OC)cc12	HCV inhibitor 5.62µM (no result: VACV mCherry inh)
Oc1ccccc1-c1nc2c3ccccc3c3ccccc3c2[nH]1	HCV inhibitor inconclusive (no result: Vaccinia Venus, VACV mCherry inh)
O=S(=O)(CC(CN1CCCC1)N1CCCC1)c1ccc2ccccc2c1 (configuration not stated)	HCMV antiviral -102, HCV inhibitor 10µM (no result: Vaccinia Venus, VACV mCherry inh)
CNc1ccc(Br)cc(C(=O)/C=C/c2ccc(OC)cc2)c1=O	FMDV antiviral 16µM
Cc1nn(C)c(C)c1NC(=O)COc1ccc(Cl)cc1Br	HCMV antiviral -93.1, HCV inhibitor inconclusive, FMDV antiviral inconclusive, VACV mCherry inh inconclusive
Cc1cccc(C(C)C)c1NC(=O)COC(=O)c1cccc(S(=O)(=O)N2CCc3ccccc3C2)c1	HCMV antiviral -79.0
COc1cc2c(cc1NC(=O)c1ccc(C(C)(C)C)cc1)CCCC2	HCMV antiviral -90, HCV inhibitor inconclusive, VACV mCherry inh 10µM
COc1ccc(S(=O)(=O)Nc2cc3c4c(c2)CCN4C(=O)CC3)cc1OC	HCV inhibitor inconclusive
CN(c1ccccc1)c1nc(C#N)nc(N2CCOCC2)n1	none (no result: HCMV antiviral, HCV inhibitor, FMDV antiviral)
CCCCNC(=O)C(NC(=O)c1ccc(=O)[nH]c1)C(=O)c1ccccc1 (configuration not stated)	none (no result: HCV inhibitor)
CN1CCN(S(=O)(=O)c2cccc(C(=O)Nc3cc(Cl)ccc3N3CCOCC3)c2)CC1	none
S=C(NCc1cccnc1)Nc1ccc(Oc2ccccc2)cc1	HCMV antiviral -70.8, HCV inhibitor inconclusive (no result: Vaccinia Venus, VACV mCherry inh)
CCc1ccc(Oc2c(C(F)(F)F)oc3c(CN4CCN(C)CC4)c(O)ccc3c2=O)cc1	none (no result: HCV inhibitor)
Cc1ccc(-n2ncc3c(NCCCc4ccccc4)ncnc32)cc1	none (no result: HCV inhibitor)
CCCc1cc(=O)oc2cc(OCC(=O)NC3CC(C)(C)NC(C)(C)C3)ccc12	HCV inhibitor inconclusive
CN1CCN(c2ccc(N)c(N3CCN(C)CC3)c2)CC1	none (no result: VACV mCherry inh)
